The values below come from ChEMBL document CHEMBL2218924, “A broad activity screen in support of a chemogenomic map for kinase signalling research and drug discovery” (Biochem J, 2013).

Assay [1] concerns the target T1, Ephrin type-A receptor 3 (Homo sapiens) (UniProt P29320).
T1 sequence (whole entry): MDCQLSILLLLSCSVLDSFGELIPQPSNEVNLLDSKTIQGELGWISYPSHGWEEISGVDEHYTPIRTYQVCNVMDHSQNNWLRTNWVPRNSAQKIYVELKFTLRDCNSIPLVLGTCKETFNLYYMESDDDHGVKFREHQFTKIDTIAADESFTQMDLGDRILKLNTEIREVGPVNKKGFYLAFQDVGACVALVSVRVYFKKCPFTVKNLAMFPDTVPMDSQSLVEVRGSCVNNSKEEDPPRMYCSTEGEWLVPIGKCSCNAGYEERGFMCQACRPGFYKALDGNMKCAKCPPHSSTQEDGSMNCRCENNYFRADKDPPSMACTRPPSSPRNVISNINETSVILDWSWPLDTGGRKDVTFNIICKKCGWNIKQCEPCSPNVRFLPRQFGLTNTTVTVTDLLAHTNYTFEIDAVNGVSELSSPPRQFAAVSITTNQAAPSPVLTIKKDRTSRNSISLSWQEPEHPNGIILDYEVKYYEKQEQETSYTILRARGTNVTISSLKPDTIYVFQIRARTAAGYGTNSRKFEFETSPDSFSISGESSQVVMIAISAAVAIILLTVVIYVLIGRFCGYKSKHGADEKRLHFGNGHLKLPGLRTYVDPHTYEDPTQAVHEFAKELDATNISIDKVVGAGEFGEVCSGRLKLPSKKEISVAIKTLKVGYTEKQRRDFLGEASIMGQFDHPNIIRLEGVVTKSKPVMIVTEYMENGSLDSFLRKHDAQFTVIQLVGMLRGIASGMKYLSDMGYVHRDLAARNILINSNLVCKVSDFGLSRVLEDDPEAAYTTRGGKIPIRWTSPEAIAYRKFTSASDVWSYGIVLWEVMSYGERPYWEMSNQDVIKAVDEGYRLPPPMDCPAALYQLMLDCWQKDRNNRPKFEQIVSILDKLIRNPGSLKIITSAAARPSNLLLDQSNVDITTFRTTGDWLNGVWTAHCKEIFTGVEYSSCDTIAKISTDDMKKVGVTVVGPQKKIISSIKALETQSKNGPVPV
Conditions: at 10 µM.

Assay [2] concerns the target Ephrin type-A receptor 4 (Homo sapiens) (UniProt P54764). To be noted: at 1 µM.
Assay [3] shares this target. Conditions: at 10 µM.
Assay [4] deals with Ephrin type-A receptor 5 (Homo sapiens) (UniProt P54756). To be noted: at 1 µM.
Ephrin type-A receptor 5 (Homo sapiens), sequence (P54756 whole entry): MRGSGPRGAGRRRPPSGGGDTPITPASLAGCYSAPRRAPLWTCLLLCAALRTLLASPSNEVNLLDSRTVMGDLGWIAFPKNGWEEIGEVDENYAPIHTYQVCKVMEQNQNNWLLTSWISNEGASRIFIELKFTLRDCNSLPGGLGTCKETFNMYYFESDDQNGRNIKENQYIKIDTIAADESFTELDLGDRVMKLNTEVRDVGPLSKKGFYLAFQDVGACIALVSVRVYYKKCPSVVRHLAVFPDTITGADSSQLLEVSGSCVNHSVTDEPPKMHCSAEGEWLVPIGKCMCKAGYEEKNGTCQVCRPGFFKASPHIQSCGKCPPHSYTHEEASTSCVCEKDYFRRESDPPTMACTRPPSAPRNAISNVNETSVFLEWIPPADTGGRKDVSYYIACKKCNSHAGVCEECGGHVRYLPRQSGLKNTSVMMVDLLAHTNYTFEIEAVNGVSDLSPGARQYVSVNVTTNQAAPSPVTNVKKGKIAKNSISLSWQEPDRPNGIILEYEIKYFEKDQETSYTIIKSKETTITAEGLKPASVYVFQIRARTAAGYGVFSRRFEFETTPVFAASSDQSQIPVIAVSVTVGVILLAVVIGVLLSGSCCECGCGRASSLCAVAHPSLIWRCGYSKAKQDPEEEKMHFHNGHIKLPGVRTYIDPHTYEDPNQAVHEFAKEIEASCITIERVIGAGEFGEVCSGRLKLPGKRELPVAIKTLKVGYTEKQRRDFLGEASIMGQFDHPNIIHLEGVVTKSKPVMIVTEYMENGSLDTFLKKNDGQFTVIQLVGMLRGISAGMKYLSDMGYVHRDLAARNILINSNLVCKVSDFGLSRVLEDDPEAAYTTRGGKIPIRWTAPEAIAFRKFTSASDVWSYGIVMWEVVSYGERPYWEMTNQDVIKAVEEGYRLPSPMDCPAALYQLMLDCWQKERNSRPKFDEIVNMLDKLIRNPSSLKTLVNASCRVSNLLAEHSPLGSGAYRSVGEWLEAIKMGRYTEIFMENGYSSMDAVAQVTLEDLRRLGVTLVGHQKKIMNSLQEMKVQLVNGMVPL
Assay [5] shares this target. Conditions: at 10 µM.
In assay [6] the target is Ephrin type-A receptor 7 (Homo sapiens) (UniProt Q15375). To be noted: at 1 µM.
Ephrin type-A receptor 7 (Homo sapiens), sequence (Q15375 28-998 limits assumed): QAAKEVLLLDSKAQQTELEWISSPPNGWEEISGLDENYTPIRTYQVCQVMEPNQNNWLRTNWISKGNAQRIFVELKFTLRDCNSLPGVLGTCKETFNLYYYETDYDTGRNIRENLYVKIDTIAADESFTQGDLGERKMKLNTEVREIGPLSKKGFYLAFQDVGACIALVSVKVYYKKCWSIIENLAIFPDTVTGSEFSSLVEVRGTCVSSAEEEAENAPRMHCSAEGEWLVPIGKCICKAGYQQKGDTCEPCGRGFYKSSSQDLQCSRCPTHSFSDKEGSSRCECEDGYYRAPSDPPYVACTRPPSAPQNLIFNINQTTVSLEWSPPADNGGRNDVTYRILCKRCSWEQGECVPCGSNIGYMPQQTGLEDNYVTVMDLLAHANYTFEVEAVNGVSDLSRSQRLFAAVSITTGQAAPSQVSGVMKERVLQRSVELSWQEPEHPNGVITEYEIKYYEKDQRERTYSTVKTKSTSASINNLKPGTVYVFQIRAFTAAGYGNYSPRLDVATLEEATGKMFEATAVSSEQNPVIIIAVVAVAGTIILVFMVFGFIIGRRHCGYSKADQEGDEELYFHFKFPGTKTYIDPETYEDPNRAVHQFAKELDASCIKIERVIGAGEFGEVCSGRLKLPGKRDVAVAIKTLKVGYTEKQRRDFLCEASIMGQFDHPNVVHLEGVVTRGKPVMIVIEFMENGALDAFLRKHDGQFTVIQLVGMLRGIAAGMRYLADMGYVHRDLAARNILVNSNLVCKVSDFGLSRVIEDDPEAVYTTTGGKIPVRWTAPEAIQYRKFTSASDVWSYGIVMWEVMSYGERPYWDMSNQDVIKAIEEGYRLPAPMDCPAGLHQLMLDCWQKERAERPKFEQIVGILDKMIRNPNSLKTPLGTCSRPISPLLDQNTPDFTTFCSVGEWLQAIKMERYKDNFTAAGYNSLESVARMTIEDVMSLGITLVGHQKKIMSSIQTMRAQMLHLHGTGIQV
For assay [7] the target is unchanged. To be noted: at 10 µM.
Assay [8] addresses T2, Ephrin type-A receptor 8 (Homo sapiens) (UniProt P29322).
T2 sequence (whole entry): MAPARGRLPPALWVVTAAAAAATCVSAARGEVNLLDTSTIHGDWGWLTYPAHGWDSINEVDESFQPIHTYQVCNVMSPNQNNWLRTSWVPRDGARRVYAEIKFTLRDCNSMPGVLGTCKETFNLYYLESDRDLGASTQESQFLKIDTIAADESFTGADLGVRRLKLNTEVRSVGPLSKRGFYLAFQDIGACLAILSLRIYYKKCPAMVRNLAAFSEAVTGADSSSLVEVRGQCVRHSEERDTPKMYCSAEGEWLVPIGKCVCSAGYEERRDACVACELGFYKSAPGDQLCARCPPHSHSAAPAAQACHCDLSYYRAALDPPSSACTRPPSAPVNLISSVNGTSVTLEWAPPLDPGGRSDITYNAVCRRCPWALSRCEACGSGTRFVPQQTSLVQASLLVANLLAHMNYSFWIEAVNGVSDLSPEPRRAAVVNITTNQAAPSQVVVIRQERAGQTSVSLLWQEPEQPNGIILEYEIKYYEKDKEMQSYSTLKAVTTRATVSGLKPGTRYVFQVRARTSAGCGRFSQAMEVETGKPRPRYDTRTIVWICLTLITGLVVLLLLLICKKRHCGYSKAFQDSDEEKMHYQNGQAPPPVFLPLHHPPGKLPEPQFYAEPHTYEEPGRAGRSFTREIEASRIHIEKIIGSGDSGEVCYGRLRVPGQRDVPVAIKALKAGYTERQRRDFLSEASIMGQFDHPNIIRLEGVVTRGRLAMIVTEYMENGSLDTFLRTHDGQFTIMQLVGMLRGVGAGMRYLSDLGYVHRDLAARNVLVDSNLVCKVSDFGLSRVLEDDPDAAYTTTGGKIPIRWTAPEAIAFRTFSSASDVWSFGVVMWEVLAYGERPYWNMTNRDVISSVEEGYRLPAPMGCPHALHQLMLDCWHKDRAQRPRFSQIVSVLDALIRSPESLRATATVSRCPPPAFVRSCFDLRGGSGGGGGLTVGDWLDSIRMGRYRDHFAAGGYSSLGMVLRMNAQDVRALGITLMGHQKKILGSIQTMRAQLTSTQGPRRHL
To be noted: at 1 µM.

Assay [9] concerns the target T2, Ephrin type-A receptor 8 (Homo sapiens). Conditions: at 10 µM.
Assay [10] concerns the target T3, Ephrin type-B receptor 1 (Homo sapiens) (UniProt P54762).
T3 sequence (whole entry): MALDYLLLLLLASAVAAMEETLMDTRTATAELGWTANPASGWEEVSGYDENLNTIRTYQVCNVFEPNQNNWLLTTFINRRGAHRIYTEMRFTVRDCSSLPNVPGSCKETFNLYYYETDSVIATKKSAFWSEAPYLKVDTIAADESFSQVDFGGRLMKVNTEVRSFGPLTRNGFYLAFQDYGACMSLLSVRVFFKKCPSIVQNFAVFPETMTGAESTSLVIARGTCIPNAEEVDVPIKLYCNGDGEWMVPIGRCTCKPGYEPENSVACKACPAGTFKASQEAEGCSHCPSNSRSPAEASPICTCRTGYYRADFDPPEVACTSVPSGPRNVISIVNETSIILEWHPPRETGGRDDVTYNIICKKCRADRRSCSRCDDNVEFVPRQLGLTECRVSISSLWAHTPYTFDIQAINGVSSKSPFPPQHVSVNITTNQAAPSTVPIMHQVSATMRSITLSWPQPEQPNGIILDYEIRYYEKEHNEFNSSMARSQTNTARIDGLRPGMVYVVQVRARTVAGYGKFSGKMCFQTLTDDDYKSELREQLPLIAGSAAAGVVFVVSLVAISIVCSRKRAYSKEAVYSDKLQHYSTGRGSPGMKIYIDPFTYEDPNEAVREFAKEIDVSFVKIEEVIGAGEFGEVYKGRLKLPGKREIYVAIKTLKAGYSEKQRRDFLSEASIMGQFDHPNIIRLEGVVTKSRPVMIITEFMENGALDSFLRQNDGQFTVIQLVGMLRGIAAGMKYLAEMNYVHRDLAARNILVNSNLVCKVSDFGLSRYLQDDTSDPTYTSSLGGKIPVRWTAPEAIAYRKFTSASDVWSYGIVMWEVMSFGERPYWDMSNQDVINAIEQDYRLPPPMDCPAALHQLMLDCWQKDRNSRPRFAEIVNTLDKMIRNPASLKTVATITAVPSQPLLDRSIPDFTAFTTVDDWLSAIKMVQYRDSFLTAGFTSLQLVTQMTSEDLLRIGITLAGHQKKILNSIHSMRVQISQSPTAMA
Conditions: at 1 µM.

Ephrin type-A receptor 4 (Homo sapiens), sequence (P54764 whole entry): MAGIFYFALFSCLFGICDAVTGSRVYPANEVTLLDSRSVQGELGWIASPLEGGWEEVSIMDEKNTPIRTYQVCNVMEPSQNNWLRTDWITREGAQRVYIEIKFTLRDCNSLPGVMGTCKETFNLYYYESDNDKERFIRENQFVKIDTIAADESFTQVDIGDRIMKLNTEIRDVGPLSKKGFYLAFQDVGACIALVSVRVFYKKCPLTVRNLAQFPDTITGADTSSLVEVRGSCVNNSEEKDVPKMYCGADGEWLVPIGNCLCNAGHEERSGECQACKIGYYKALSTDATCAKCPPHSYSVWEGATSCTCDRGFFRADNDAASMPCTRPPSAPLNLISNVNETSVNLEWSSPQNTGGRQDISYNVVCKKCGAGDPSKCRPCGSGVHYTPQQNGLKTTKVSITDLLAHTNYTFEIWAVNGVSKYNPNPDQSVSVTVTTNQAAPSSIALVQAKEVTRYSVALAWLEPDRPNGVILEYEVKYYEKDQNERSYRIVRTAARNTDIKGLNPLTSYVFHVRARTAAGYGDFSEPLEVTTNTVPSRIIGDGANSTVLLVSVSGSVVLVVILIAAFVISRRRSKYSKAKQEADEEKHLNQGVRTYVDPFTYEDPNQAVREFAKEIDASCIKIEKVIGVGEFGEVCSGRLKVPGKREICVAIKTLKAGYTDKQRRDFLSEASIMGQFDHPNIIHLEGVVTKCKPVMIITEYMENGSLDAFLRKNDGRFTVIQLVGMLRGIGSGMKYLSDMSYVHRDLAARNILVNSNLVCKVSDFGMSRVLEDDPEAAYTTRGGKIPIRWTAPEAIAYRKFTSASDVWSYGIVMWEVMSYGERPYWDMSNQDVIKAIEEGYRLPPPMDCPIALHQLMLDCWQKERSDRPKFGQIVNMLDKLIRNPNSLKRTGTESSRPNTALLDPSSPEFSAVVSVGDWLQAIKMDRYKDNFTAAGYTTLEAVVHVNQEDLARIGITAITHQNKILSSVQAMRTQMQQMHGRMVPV

A word on the residual activity: it is the signal under treatment as a percentage of the control signal. With `O=C(O)c1ccc2c3c1cccc3c(=O)n1c3ccccc3nc21`, the residual activity was found to be 91% in assay [1]; 106% in assay [2]; 104% in [3]; 102% in [4]; 100% in assay [5]; 104% in assay [6]. In addition, the residual activity was determined as 88% in [7], 103% in assay [8], 93% in assay [9] and 107% in assay [10].
